Results reported in the supplement of paper PMC6555819.

Key:
Assay in all cases: PBM binding z-score (relative to random genomic background probes); higher = stronger binding; sequences stand for … in GC…GCGATTGACAGCGTAGAATGAAGG
[1] = system: FXR:RXRa (NR concentration 270 nM, RXRa partner concentration 90 nM)
In short: (§1)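 For binding z-scores, the reference was random background probes on custom Agilent 4×180K protein-binding microarrays. These arrays were incubated 1 h with ligand-free nuclear receptor dimers in PBS pH 7.4, 2% milk, 0.02% Triton X-100, 1 mM DTT, 0.2 mg/mL BSA and 0.4 mg/ml salmon testes DNA. Fluorescence was scanned after antibody detection of each partner (one per run) and regression-normalized.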

[2] = system: LXRa:RXRa (NR concentration 270 nM, RXRa partner concentration 90 nM)
In short: as §1

[3] = system: LXRa homodimer (NR concentration 270 nM)
In short: as §1

[4] = system: LXRb:RXRa (NR concentration 270 nM, RXRa partner concentration 90 nM)
In short: as §1

[5] = system: LXRb homodimer (NR concentration 270 nM)
In short: as §1

[6] = system: PPARa:RXRa (NR concentration 270 nM, RXRa partner concentration 90 nM)
In short: as §1

[7] = system: PPARg:RXRa (NR concentration 180 nM, RXRa partner concentration 90 nM)
In short: as §1

[8] = system: PPARg:RXRa 270nM:90nM, anti-RXR (NR concentration 270 nM, RXRa partner concentration 90 nM)
In short: as §1

[9] = system: PPARg:RXRa 30nM:10nM, anti-RXR (NR concentration 30 nM, RXRa partner concentration 10 nM)
In short: as §1

[10] = system: PPARg:RXRa 90nM:30nM, anti-RXR (NR concentration 90 nM, RXRa partner concentration 30 nM)
In short: as §1

Row | Sequence | PBM binding z-score [1] | PBM binding z-score [2] | PBM binding z-score [3] | PBM binding z-score [4] | PBM binding z-score [5] | PBM binding z-score [6] | PBM binding z-score [7] | PBM binding z-score [8] | PBM binding z-score [9] | PBM binding z-score [10]
1 | TCTTGTAGAACAAAGGTTAAGAAAGCCGAAGCCT | 1.11 | 1.68 | -0.0357 | 1.97 | -0.155 | 4.32 | 7.84 | 7.99 | 7.71 | 8.74
2 | ATCGTAAGGTCGACGAGGTGAGTATACACCGTTT | 3.07 | 1.79 | -0.0992 | 1.66 | 0.155 | 3.03 | 1.36 | 1.25 | 0.685 | 0.918
3 | ACAGACAGGTGAGTGATGGTAACTCAGCTGGACG | 0.332 | 0.668 | -0.354 | -0.409 | -0.477 | -0.213 | 0.554 | -0.115 | -0.0308 | -0.212
4 | CAAACTAGGTCACCGAGGTCAAAGTCCGTGCGTA | 7 | 6.22 | 5.91 | 5.75 | 1.25 | 6.56 | 10.2 | 8.39 | 6.43 | 8.33
5 | TCTAGTAGGTTAGGGGCATTCAGAATGGCGTCGA | 0.875 | 0.688 | 0.102 | 1.21 | 0.903 | 1.94 | 2 | 3.69 | 3.42 | 3.55
6 | TGAGACAGGTGAAGGTAACTCAGGTACGCAGTCG | -0.213 | 1.11 | -0.351 | 0.233 | -0.678 | 0.549 | 0.639 | 0.251 | 0.211 | -0.17
7 | TCTTGTAGATCAACAGGAGGGTAAGAAAGATCGA | 0.289 | 0.24 | -0.818 | 0.0772 | -0.238 | 0.374 | -0.102 | 1.06 | 2.25 | 1.7
8 | CCTACTGGGCCAAATAGGTCATTGATGCCGATAA | 1.09 | 1.66 | 0.941 | 1.91 | -0.592 | 3.18 | 2.07 | 2.92 | 0.838 | 2.18
9 | TCTGGTTGGTCACGGAGGTCACACACGACGGGTA | 3.5 | 3.63 | 2.85 | 3.58 | 1.47 | 3.99 | 3.13 | 3.7 | 2.69 | 3.15
10 | TCTAGCAGGCCAGAGGGTCACTGAAGAGGTACGG | 0.95 | 1.08 | -0.818 | 1.01 | -1.1 | 2.79 | 1.69 | 2.79 | 1.92 | 2.4
11 | ATATGTAGGTTACATTCGGGTCATTCAGGCTATG | 2.91 | 4.73 | 1.76 | 3.19 | 1.04 | 4.3 | 5.53 | 5.07 | 2.31 | 4.62
12 | CAAACTAGGACAAGAGGTCAAAGTCCGCTTCCCG | 4.96 | 5.72 | 5.89 | 4.83 | 1.83 | 5.48 | 5.75 | 6.56 | 4.76 | 6.29
13 | TCCAGTTGGTCACGGAGGTCACACACGACGGGTA | 3.34 | 3.57 | 2.25 | 3.33 | 0.101 | 3.95 | 3.15 | 3.83 | 2.94 | 3.43
14 | ACTATCAGGCCAAGTTTGGGTCACTCAAACAAAG | 0.363 | 0.344 | -0.188 | 0.871 | 0.576 | 1.51 | 0.155 | 0.318 | -0.0574 | 0.171
15 | CTCGAAAGGTCGTGCTCAGGTGATTATACCAAAC | 4.98 | 4.19 | 0.561 | 3.64 | 0.429 | 4.83 | 2.63 | 3.52 | 0.939 | 2.35
16 | TCTTGTAGATCAATAGAGGTAAAGAAAGTGCGCT | 0.355 | 0.562 | -0.497 | 0.281 | -0.231 | 0.706 | -0.0447 | 1.14 | 2.57 | 1.62
17 | ACTAGCAGGCCAAGGATCACTCAAGATTAGTCCG | -0.313 | -0.212 | -0.373 | -0.592 | -0.598 | 0.628 | 2.12 | 3.37 | 1.33 | 2.55
18 | CGTCAAAATTCAAGGTAACGTAACAGAAAGCAGC | 0.068 | -0.273 | 0.242 | 0.13 | 0.187 | 0.331 | 0.678 | 0.108 | 0.0221 | 0.028
19 | ATCTCTAGGTAAAGTTCAGTAAAAGATCGATAGA | 1.06 | 1.77 | 1.7 | 1.29 | 0.992 | 2.18 | 2.91 | 4.22 | 2.52 | 4.14
